Data taken from ChEMBL document CHEMBL3988442, “University of Dundee, Small-Polar-MMV Screening Library” (2021).

Biological target: Chromo domain-containing protein 1 (Saccharomyces cerevisiae (strain ATCC 204508 / S288c) (Baker's yeast)) (UniProt P32657)
Assay: ScCHD-1 Enzyme Inhibition Assay
Format: functional
Parameters: scale not given: in the data most compounds retested in dose-response had high values
Settings: 30 µM

Chromo domain-containing protein 1 (Saccharomyces cerevisiae (strain ATCC 204508 / S288c) (Baker's yeast)), sequence (P32657 whole entry, the tested form may be a part): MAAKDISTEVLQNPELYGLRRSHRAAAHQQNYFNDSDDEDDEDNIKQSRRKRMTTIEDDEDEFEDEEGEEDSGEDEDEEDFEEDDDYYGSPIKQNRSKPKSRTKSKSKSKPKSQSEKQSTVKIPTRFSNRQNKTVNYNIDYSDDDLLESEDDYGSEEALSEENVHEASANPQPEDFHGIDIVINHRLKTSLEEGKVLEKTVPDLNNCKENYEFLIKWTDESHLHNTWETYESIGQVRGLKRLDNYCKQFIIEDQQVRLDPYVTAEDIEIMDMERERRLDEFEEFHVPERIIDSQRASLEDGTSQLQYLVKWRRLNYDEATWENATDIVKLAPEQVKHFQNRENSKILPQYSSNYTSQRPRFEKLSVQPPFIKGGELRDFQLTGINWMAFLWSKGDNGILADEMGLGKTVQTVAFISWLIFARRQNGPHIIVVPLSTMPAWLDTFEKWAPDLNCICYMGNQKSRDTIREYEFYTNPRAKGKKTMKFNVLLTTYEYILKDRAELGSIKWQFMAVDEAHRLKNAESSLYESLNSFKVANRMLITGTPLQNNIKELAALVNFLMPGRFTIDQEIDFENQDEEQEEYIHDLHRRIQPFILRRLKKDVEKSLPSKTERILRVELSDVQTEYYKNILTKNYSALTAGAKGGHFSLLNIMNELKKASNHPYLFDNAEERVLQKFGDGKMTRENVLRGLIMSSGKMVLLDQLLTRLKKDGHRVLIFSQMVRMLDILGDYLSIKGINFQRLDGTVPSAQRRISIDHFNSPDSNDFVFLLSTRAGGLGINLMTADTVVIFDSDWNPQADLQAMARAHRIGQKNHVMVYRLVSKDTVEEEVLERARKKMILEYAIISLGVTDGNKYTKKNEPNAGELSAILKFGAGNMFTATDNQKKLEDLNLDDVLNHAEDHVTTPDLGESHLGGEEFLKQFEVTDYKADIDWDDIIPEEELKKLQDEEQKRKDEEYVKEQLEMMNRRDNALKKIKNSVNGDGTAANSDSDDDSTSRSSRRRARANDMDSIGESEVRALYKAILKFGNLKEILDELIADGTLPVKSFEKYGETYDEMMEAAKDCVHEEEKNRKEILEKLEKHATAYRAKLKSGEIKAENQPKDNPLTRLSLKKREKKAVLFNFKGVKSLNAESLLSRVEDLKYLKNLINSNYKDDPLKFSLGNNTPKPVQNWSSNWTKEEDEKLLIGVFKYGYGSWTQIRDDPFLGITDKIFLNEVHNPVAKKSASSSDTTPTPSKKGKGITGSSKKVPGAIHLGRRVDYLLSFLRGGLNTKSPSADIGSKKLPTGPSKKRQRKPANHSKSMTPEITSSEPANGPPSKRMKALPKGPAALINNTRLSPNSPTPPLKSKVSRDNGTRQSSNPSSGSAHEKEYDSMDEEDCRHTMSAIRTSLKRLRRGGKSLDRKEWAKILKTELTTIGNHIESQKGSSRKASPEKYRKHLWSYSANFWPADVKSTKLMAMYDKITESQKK

SMILES | Percent Effect
Cc1ncsc1C(=O)N(C)CCc1ccncc1 | 5.09%
O=C(O)c1ccc(F)c(S(=O)(=O)Nc2c(F)cccc2-n2cccn2)c1 | -3.46%
Cn1cnc2c1C(COCc1cccnc1)N(Cc1ccccn1)CC2 (centres undefined) | -7.17%
Cc1cc(CN2CCCC(C)(CO)C2)ccc1F (centres undefined) | -7.89%
CCS(=O)(=O)CC(=O)NC(c1ccc(F)cc1)C1CCCC1 (centres undefined) | -4.36%
O=C(Nc1cccc(CN2CCOC2=O)c1)N1CCOCC1 | -2.72%
CC(C)c1cc(NC(=O)c2ccc(C(=O)NC(C)(C)C)cc2)[nH]n1 | -4.07%
CN(C)C(=O)CN1CCCCC1c1nc(N)ncc1-c1cccc(F)c1 (centres undefined) | -4.14%
CCN1CC(C(=O)NC(C)(C)CC(C)(C)C)CC1=O (centres undefined) | -10.2%
CC(C)CS(=O)(=O)CC(=O)N(C)Cc1ccc(OC(F)F)cc1 | -2.02%
Cc1ccc(C(=O)Nc2cn[nH]c2)cn1 | -10.8%
CSc1nccn1-c1cccc(C(=O)NCc2nnc(C)n2C)c1 | -2.71%
CN(Cc1cnn(C)c1)C(=O)Cn1c(CS(C)(=O)=O)nc2ccccc21 | -3.69%
CC1CN(Cc2nccn2C)CCN1c1ccc2nncn2n1 (centres undefined) | -9.26%
O=C(CCn1cccn1)N1CCN(CC(F)F)CC1 | -5.97%
Cc1noc(C(C)C)c1C(=O)N1CCCN(Cc2cscn2)CC1 | -23.9%
CS(=O)(=O)CCNC(=O)C1(c2cccc(Cl)c2)CCCCC1 | -0.434%
CCc1n[nH]c(C2CN(C(=O)c3ccsc3)CCO2)n1 (centres undefined) | -13.8%
CN(C)C(=O)N1C[C@@H]2CC[C@H](C1)N(C(=O)CCCn1cncn1)C2 | -3.6%
CN1CCN(C2CCN(CC(=O)NCC(F)(F)F)CC2)C1=O | -3.32%

SMILES | Percent Effect
CN(C)S(=O)(=O)N1C[C@@H](Oc2ccccn2)[C@H]2OCCC[C@H]21 | -11.1%
Cc1ccc(CC(=O)N2Cc3nccn3CC(CN(C)C)C2)cc1 (centres undefined) | -2.84%
COc1cc(CNCc2ccnc(N3CCOCC3)c2)cc(Cl)c1OC | -8.15%
CC(C)(C)OC(=O)NC(C)(C)c1noc(CN2CCCCC2)n1 | -7.41%
Cc1cc(CC(=O)NCc2ccnc(OCC(F)(F)F)c2)no1 | -5.08%
Cc1nc(N2CCN(C(=O)C(C)(C)C)CC2)cc(-n2cnc(C)c2C)n1 | -4.66%
Cc1ccc(-c2noc(CN3CCOC(Cn4cncn4)C3)n2)cc1 (centres undefined) | 5.54%
Cc1nc(C)n(CC2CCCN2CC(=O)NCCc2ccccc2)n1 (centres undefined) | -5.02%
Cn1c(C2CC2)nc2c1CCN(CC(=O)Nc1nncs1)C2 | -5.21%
CCc1csc(C2CCCN(C(=O)C3=NN(CC)C(=O)CC3)C2)n1 (centres undefined) | -7.52%
Cc1nccc([C@H]2C[C@@H]3CCN(S(=O)(=O)N(C)C)C[C@H]3O2)n1 | -6.72%
CO[C@H]1CCN(c2ncccn2)[C@H]1Cc1ccccc1 | -1.72%
CNc1cc(N2CCCC2CNCc2ccc(Cl)o2)ncn1 (centres undefined) | 89.7%
O=C(O)C(c1ccc2c(c1)OCO2)N1CCC(C(=O)N2CCCC2)CC1 (centres undefined) | -5.45%
COc1ccc(CC(=O)N2CCCCC2Cn2cccn2)cc1OC (centres undefined) | -1.27%
COCC(c1cccc(C(F)(F)F)c1)N(C)C(=O)c1cc(C)no1 (centres undefined) | -12.2%
CNS(=O)(=O)CCCN1CCCC1c1cc(C)on1 (centres undefined) | 0.192%
Cc1cc(C)n(CC2CCCN2CC(=O)NC2CCOCC2)n1 (centres undefined) | -3.99%
Cc1cc(C)n(-c2ccc(CNCc3ccc(OC(C)C)cc3)cn2)n1 | -10.2%
